Compound activity as filed in PubChem.
Shown are actives, neighbours in structure and some others; about 2.3% of the full set was active somewhere.
Tau ThT inhib: inhibitors of human tau fibril formation, thioflavin T binding. P10636. recombinant tau K18 P301L, heparin-induced fibrillization, ThT fluorescence. Potency, µM (highest dose often 57.4 µM), without a hit: at the highest dose activity, negative = inhibition, actives largely listed as inhibitors. actives 2.1% (n = 270,000). AID 1460; note: potency is the fitted concentration of half-maximal effect; nearly all actives have a fitted effect of over 55% in size
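Heparin-induced fibrillization of the P301L-mutant K18 repeat-domain fragment of human tau was followed by ThT binding in quantitative high-throughput format.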
Coupling enz: coupling enzyme interference in Giardia aldolase counter-screen; coupling enzyme system counterscreen, AmpLite Red fluorescence; activity change, negative = inhibition, % at 58.2 µM, hits read low; actives 0.67% (n = 290,000); AID 2472; in the data active = activity change below about -30%
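Counterscreen of the coupled detection system alone, without aldolase: glyceraldehyde-3-phosphate coupling enzymes plus AmpLite Red readout. Compounds at 57.5 uM final, 10 min RT preincubation, 20 min RT reaction, fluorescence 525/598 nm.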
USP1 inh: blocks the human USP1/UAF1 deubiquitinase complex. actives 0.23% (n = 390,000). recombinant USP1/UAF1, Ub-Rhodamine cleavage fluorescence. O94782. AID 743255. Potency, µM (doses to about 57.1 µM), inactives show at the top dose activity change, negative = inhibition, usual class: inhibitors; note: potency is the fitted concentration of half-maximal effect; nearly all actives have a fitted effect of over 60% in size
Target sequence (O94782 whole entry, looked up): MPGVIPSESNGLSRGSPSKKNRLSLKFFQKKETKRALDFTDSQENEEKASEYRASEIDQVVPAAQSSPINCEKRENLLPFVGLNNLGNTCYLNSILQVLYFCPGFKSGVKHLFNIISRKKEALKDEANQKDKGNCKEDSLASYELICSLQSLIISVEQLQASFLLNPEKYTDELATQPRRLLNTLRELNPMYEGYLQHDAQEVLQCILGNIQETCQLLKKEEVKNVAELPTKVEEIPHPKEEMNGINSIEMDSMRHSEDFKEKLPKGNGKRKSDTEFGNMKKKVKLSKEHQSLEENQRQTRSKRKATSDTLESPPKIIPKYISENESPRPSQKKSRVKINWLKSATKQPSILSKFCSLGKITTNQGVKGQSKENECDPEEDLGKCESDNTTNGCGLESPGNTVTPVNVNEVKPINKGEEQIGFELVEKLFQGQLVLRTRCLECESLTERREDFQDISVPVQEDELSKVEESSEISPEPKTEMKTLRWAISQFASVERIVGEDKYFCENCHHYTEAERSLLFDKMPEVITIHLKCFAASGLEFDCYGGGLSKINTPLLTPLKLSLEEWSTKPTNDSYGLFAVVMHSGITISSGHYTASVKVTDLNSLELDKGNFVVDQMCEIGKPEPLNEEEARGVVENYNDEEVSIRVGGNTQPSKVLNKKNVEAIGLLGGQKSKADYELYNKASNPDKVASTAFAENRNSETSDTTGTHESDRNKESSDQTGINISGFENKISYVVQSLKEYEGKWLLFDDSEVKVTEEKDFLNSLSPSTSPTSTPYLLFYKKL
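1 nM enzyme complex + cpd, 15 min RT; start with Ub-Rho 150nM final; kinetic fluorescence ex 480/em 540, 6 reads q60 s. Buffer 50mM HEPES pH 7.8, 0.5mM EDTA, 0.1 mg/ml BSA, 1mM TCEP, 0.01% Tween-20.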
Tau FP inhib: inhibitors of human tau fibril formation | P10636 | K18 P301L tau heparin fibrillization, Alexa594 FP, 6 h | Potency, µM (titrated, usually from 57.7 µM), without a hit: at the top dose activity, negative = inhibition, hits mostly inhibitors | actives 0.39% (n = 280,000); note: potency is the fitted concentration of half-maximal effect; nearly all actives have a fitted effect of over 55% in size
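FP of Alexa 594-tau after heparin (20 uM) induction. Substrate: human K18 P301L, 15 uM unlabeled, 0.24 uM labeled. Buffer 100 mM sodium acetate pH 7. 6 hr, 37 C.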
Tau fluor cs: counter-screen for tau fibril formation inhibitors; tau K18 P301L (four-repeat tau fragment) Alexa594 fluorescence, heparin fibrillization; actives 0.93% (n = 280,000); Potency, µM (doses to about 57.7 µM), for the others: top-dose activity change, negative = decrease; note: potency is the fitted concentration of half-maximal effect; nearly all actives have a fitted effect of over 55% in size
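Human K18 P301L tau (15 uM unlabeled plus 0.24 uM Alexa 594-labeled, final) in 100 mM sodium acetate pH 7 was mixed with compound and 20 uM heparin and incubated 6 hr at 37 C.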
* marks the source's active call; other numbers are inactive results; ! = not active in a repeat; [ ] = remark or other dose. Unless noted, calls come from the whole dose curve; as a rule, active = well fitted curve in the direction sought with a large enough effect; inconclusive = small, poorly fitted or top-dose-only effect, or another doubt; inactive = no such curve, though single readings can be large; an effect the other way counts as inactive or inconclusive. % is set by controls: 0 for no effect and ±100 for the full control effect.

What do the screens show for `Oc1ccc(N=Cc2ccc(O)c(O)c2)cc1`?
Tau ThT inhib: 3.16µM*; Coupling enz: -46.5*; USP1 inh: 7.94µM*; Tau FP inhib: 8.91µM*; Tau fluor cs: inconclusive

Results for Oc1ccccc1-c1nc(/C=C/c2ccccc2)nn1-c1ccccc1 ?
Tau ThT inhib: -11.7%; Coupling enz: 0.9; USP1 inh: inconclusive; Tau FP inhib: -17.3%; Tau fluor cs: inconclusive

How did O=c1cc(-c2cc(O)c(O)c(O)c2)oc2cc(O)cc(O)c12 do in these assays?
Tau ThT inhib: 7.94µM*; Coupling enz: -3.2; Tau FP inhib: 4.6%; Tau fluor cs: 15.8µM*[quencher]

How did O=C1/C(=C/c2ccc(O)c(O)c2)SC(=S)N1Nc1ccccc1 do in these assays?
Tau ThT inhib: 5.01µM*; Coupling enz: -4.2; USP1 inh: inconclusive; Tau FP inhib: -4.8%; Tau fluor cs: 11.2µM*[quencher]

How did COc1cccc2cc(-c3csc(CCn4nc(C)cc4C)n3)c(=O)oc12 do in these assays?
Tau ThT inhib: inconclusive; Coupling enz: -0.5; USP1 inh: -15.2%; Tau FP inhib: 4.6%; Tau fluor cs: -16.0%

Results for Cc1nc(C)c(-c2csc(Nc3ccc(F)cc3)n2)s1 ?
Tau ThT inhib: inconclusive; Coupling enz: -1.4; USP1 inh: -25.6%; Tau FP inhib: inconclusive; Tau fluor cs: 20µM*[quencher]

How did CCCCc1cc2c(cn1)=C(OC(=O)C1CCCC1)C(C)(OC(=O)CC)C(=O)C=2 (stereo not drawn) do in these assays?
Tau ThT inhib: inconclusive; Coupling enz: -4.4; Tau FP inhib: 1.2%[11.6 µM]; Tau fluor cs: -7.8%[11.6 µM]

How did COc1cc(/C=C/c2ccc3cccc([N+](=O)[O-])c3n2)ccc1OCC(=O)O do in these assays?
Tau ThT inhib: inconclusive; Coupling enz: 1.8; USP1 inh: -22.7%; Tau FP inhib: 7.1%; Tau fluor cs: -2.9%

How did COc1ccc(OCC(=O)N/N=C/C=C/c2ccccc2)cc1 do in these assays?
Tau ThT inhib: inconclusive; Coupling enz: 4.0; USP1 inh: -21.5%; Tau FP inhib: -11.2%; Tau fluor cs: -10.3%

What do the screens show for `O=C(Nc1ccc(S(=O)(=O)N2CCCC2)cc1)Nc1ccc(F)cc1F`?
USP1 inh: -21.9%

Results for O=C(CN1C(=O)S/C(=C\C=C\c2ccccc2)C1=O)Nc1cccc(O)c1 ?
Tau ThT inhib: inconclusive; Coupling enz: -2.6; USP1 inh: -10.9%; Tau FP inhib: inconclusive; Tau fluor cs: 15.8µM*[quencher]

What do the screens show for `COC(=O)c1ccc(NC(=S)Nc2ccc(O)cc2)cc1`?
Tau ThT inhib: -14.6%; Coupling enz: 3.8; USP1 inh: -5.3%; Tau FP inhib: 1.2%; Tau fluor cs: -12.7%

What do the screens show for `COC1=C(Nc2ccccc2OC)C(=O)c2ccccc2C1=O`?
Tau ThT inhib: inconclusive; Coupling enz: -27.1; USP1 inh: inconclusive; Tau FP inhib: inconclusive; Tau fluor cs: inconclusive

Results for NC(=O)CCn1c2ccccc2c2ccccc21 ?
Tau ThT inhib: 0.4%; Coupling enz: -0.8; USP1 inh: -2.5%; Tau FP inhib: 4.6%; Tau fluor cs: 5.0%

What do the screens show for `COc1cccc(NC(=O)C2CCN(C(=O)N3CC(C)Oc4ccccc43)CC2)c1` (stereo not drawn)?
Tau ThT inhib: 5.6%; USP1 inh: -12.5%; Tau FP inhib: -0.7%; Tau fluor cs: 9.6%

How did CCc1ccc(NC(=O)N2CC=C(c3c[nH]c4ccccc34)CC2)cc1 do in these assays?
Tau ThT inhib: 7.08µM*; USP1 inh: -20.4%; Tau FP inhib: -0.9%; Tau fluor cs: 12.6µM*[quencher]

Results for Cc1noc(C)c1C(=O)OC(C)C(=O)c1c[nH]c2ccccc12 (stereo not drawn) ?
USP1 inh: -11.2%

What do the screens show for `Cc1ccc2c(c1)C(=O)OC(C(=O)Nc1ncc(Cc3ccc(C(C)C)cc3)s1)C2` (stereo not drawn)?
Tau ThT inhib: -1.0%; USP1 inh: -25.6%; Tau FP inhib: -4.6%; Tau fluor cs: -2.1%

How did O=C(NCCn1cc(SCc2ccccc2F)c2ccccc21)c1cccs1 do in these assays?
Tau ThT inhib: inconclusive; USP1 inh: -28.3%; Tau FP inhib: -15.7%; Tau fluor cs: inconclusive

Results for Cc1ccc(NC(=O)C(=O)NCC(c2cccnc2)N2CCc3ccccc3C2)cc1 (stereo not drawn) ?
Tau ThT inhib: inconclusive; USP1 inh: -15.7%; Tau FP inhib: -7.4%; Tau fluor cs: -17.3%

What do the screens show for `C=CCc1cccc(CNc2nc3ccccc3n2C(C)C)c1O`?
Tau ThT inhib: -15.0%; Coupling enz: -5.3; USP1 inh: -18.9%; Tau FP inhib: 5.3%; Tau fluor cs: 11.2µM*[quencher]

What do the screens show for `Cc1ccc(C)c(NC(=O)N2CC=C(c3c[nH]c4ccccc34)CC2)c1`?
Tau ThT inhib: inconclusive; USP1 inh: inconclusive; Tau FP inhib: 7.3%; Tau fluor cs: 25.1µM*[quencher]

What do the screens show for `O=c1c2ccccc2sn1-c1nccs1`?
Tau ThT inhib: 15.8µM*; Coupling enz: 0.5; USP1 inh: -6.6%; Tau FP inhib: inconclusive; Tau fluor cs: -20.7%

How did CCC(C)C(=O)Nc1nc(C)c(-c2csc(Nc3cc(Cl)ccc3OC)n2)s1 (stereo not drawn) do in these assays?
Tau ThT inhib: inconclusive; Coupling enz: 1.4; USP1 inh: inconclusive; Tau FP inhib: 7.1%; Tau fluor cs: 12.6µM*[quencher]

What do the screens show for `C=CCN1C=CC(=C/C=C(/C#N)C(=O)OCC)C=C1`?
Tau ThT inhib: inconclusive; Coupling enz: -5.0; USP1 inh: 28.2µM*; Tau FP inhib: 7.0%; Tau fluor cs: -9.9%

Results for COc1ccc(CN2C=C3C(=O)C(C)(OC(=O)C4CCCC4)C(=O)C=C3C=C2c2ccsc2)cc1 (stereo not drawn) ?
Tau ThT inhib: 17.8µM*!; Coupling enz: -4.4; USP1 inh: -16.0%; Tau FP inhib: inconclusive; Tau fluor cs: -7.4%[11.6 µM]

How did CC(=O)Nc1ccc(N2N=C(C)C(N=Nc3ccccc3)C2=O)cc1 (stereo not drawn) do in these assays?
Tau ThT inhib: 4.47µM*; Coupling enz: 1.3; USP1 inh: -19.5%; Tau FP inhib: 3.6%; Tau fluor cs: -29.9%

How did Cc1ccccc1-n1c(SCC(=O)Nc2ccc(Cl)cc2F)nnc1-c1cc2occc2n1C do in these assays?
Tau ThT inhib: 2.4%; USP1 inh: inconclusive; Tau FP inhib: -10.3%; Tau fluor cs: -18.7%

What do the screens show for `CC(=O)OCCCNc1cc(Sc2nc3ccccc3s2)c2nonc2c1[N+](=O)[O-]`?
Tau ThT inhib: inconclusive; Coupling enz: -35.2*; USP1 inh: -17.9%; Tau FP inhib: -0.3%; Tau fluor cs: inconclusive

Results for CC(C)=CCC1=C(OCC(=O)O)C(=O)c2ccccc2C1=O ?
Tau ThT inhib: inconclusive; Coupling enz: -45.3*; USP1 inh: 10µM*; Tau FP inhib: -11.2%; Tau fluor cs: inconclusive
